Among all 220,000 compounds or so, about 830 (0.38%) were called active. The sample as a whole holds a higher share of actives than the screen did. Unmarked numbers belong to inactive results. No rule for the calls is given here.
biological target: Regulator of G-protein signaling 16 (Homo sapiens) + Guanine nucleotide-binding protein G(o) subunit alpha (Homo sapiens) (UniProt O15492+P09471); assay: RGS16-Galphao interaction inhibitors and enhancers – biochemical, human proteins, multiplexed bead flow cytometry, primary screen (AID 1441); conditions: bead-based flow cytometry RGS16-Galphao binding, fluorescence; at 10 µM; actives lie on both sides;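 also: Galphao activated by GDP with aluminum fluoride before binding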
Sequence (O15492 whole entry, looked up): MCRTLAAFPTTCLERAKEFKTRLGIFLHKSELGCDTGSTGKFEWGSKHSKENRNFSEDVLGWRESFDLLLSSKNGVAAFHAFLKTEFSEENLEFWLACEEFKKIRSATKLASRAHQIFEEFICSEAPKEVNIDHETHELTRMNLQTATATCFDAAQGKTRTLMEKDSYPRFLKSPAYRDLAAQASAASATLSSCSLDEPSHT
Sequence (P09471 whole entry, looked up): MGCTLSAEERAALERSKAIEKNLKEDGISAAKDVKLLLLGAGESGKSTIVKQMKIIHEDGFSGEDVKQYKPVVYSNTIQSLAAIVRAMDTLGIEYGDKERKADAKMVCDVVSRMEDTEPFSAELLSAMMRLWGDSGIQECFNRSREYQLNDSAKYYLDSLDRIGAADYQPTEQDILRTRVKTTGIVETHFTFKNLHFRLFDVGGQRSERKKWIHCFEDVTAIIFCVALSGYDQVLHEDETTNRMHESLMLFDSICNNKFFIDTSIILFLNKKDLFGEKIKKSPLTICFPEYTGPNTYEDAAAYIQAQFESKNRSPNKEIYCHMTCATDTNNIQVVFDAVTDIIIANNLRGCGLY

SMILES	binding response (% of control)
O=[N+]([O-])c1ccc(C2C3C(c4ccccc4)=NC4(CCCCC4)N32)cc1 (stereo not given)	100%
COc1ccc(CN2C(=O)NC(=O)/C(=C\c3ccc(OC)c(OC)c3OC)C2=O)cc1	97.6%
CCOC(=O)c1c(-c2ccccc2)oc2ccc(OC(=O)N(C)C)cc12	116%
CC(C)N(CC#CCC1(O)c2ccccc2-c2ccccc21)C(C)C	180% [activator] (active)
CCOC(=O)C1(Cc2ccc(Cl)cc2)CCN(C(C)CCn2cccn2)CC1 (stereo not given)	102%

Reference: PubChem BioAssay AID1441 (NMMLSC, 2008)
